{"source": "PubChem BioAssay (Tox21)", "note": "“And” between values parts separate entries of the source, which are not always exact repeats. Identical values can stand only once. Records with an inconclusive call do not appear. Values without a mark were called inactive. The source made the active and inactive calls. Calls follow the shape of the dose curve; as a rule, active = well fitted cell-killing curve with a large enough effect in the repeat runs; inconclusive = weak or mixed curves, or effect the other way; inactive = flat fitted curve, though single readings scatter. % is scaled to controls: 0 for no effect and ±100 for the full control effect; potency is read from the fitted curve at half-maximal effect."}
{"test": "qHTS assay to identify small molecule that activate the aryl hydrocarbon receptor (AhR) signaling pathway - cell viability counter screen (AID 743086); also: nearly all actives have a fitted effect of over 45% in size;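 as to viability change, negative = cytotoxic: HepG2 liver cells carrying the AhR DRE luciferase reporter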", "conditions": "HepG2-AhR-luc viability, CellTiter-Fluor, 24 h; series mostly up to 70.3 µM; viability change, negative = cytotoxic: at the top concentration", "excerpt": "U.S. Tox21 Program National Center for Advancing Translational Sciences [NCATS] NIH Chemical Genomics Center [NCGC] U.S. Environmental Protection Agency [EPA] National Institutes of Environmental Health Sciences [NIEHS] National Toxicology Program [NTP] U.S. Food and Drug Administration [FDA] Tox21 Assay overview: The Aryl hydrocarbon Receptor (AhR), a member of the family of basic helix-loop-helix transcription factors, is crucial to adaptive responses to environmental changes. AhR mediates cellular responses to environmental pollutants such as aromatic hydrocarbons through induction of phase I and II enzymes but also interacts with other nuclear receptor signaling pathways A cell based HepG2-AhR-luc assay (HG2L7.5c1 cell line, developed by Dr. Michael S. Denison, University of California at Davis) was used to assess the activation of AhR. HepG2 (human hepatocellular carcinoma) cells were stably transfected with an Ah receptor-responsive firefly luciferase reporter gene plasmid containing 20 dioxin responsive elements and luciferase reporter gene. Increased luciferase activity can be used to identify the compounds that induce AhR activation. The cytotoxicity of the compounds screened against the HepG2-AhR-luc cell line was tested in parallel by measuring the cell viability using CellTiter-Fluor assay in the same wells.\nTox21 Assay Protocol Summary: 4000 cells in 5 uL/well were dispensed into white wall/solid bottom 1536-well plates using a Multidrop Combi (Thermo Fisher Scientific Inc., Waltham, MA) dispenser. After the assay plates were incubated at 37C for 5 h, 23 nL of compound or DMSO vehicle was transferred to the assay plates by a pintool station (Kalypsys, San Diego, CA). The plates were incubated at 37C for 24 hr. For cell viability measurement, 1 ul/well of CellTiter-Fluor reagent (Promega, Madison, WI) was added into the assay plates using a Flying Reagent Dispenser (FRD) (Aurora Discovery, CA),and then the assay plates were incubated at 37C for 30 min. The fluorescence intensity in the plates was measured using a ViewLux plate reader (PerkinElmer, Shelton, CT), followed by the addition of 4 uL of ONE-Glo Luciferase Assay reagent (Promega) using an FRD (Aurora Discovery). After the assay plates were incubated at room temperature for 30 min, luminescence intensity was measured using a ViewLux plate reader (Perkin Elmer)."}
{"smiles": "CCC(C)[O-].CCC(C)[O-].CCOC(=O)/C=C(/C)[O-].[Al+3]", "viability change, negative = cytotoxic": "-3.65%"}
{"smiles": "O=c1[nH]c(=O)n([C@H]2C[C@H](O)[C@@H](CO)O2)cc1F", "viability change, negative = cytotoxic": "6.66%"}
{"smiles": "O=S(=O)(O)c1ccc(N=Nc2c(O)ccc3ccccc23)cc1", "Potency": "24.3 µM (active)"}
{"smiles": "CCC(C)n1ncn(-c2ccc(N3CCN(c4ccc(OC[C@H]5CO[C@](Cn6cncn6)(c6ccc(Cl)cc6Cl)O5)cc4)CC3)cc2)c1=O", "note": "(stereo not given in full)", "viability change, negative = cytotoxic": "-6.15%"}
{"smiles": "O=C(O)c1cccc(C(F)(F)F)c1", "viability change, negative = cytotoxic": "13.8%"}
{"smiles": "[Cl][Pt-2]([Cl])([Cl])[Cl]", "viability change, negative = cytotoxic": "-4.32% [at 95 µM]"}
{"smiles": "O=C1OC2(c3ccc(O)cc3Oc3cc(O)ccc32)c2ccc(N=C=S)cc21", "viability change, negative = cytotoxic": "-18.3% [at 95 µM]"}
{"smiles": "C=CC(C)(CCC=C(C)C)OC=O", "note": "(stereo not given)", "viability change, negative = cytotoxic": "1.14%"}
{"smiles": "COc1cc(S(=O)(=O)O)c(C)cc1N=Nc1c(O)ccc2cc(S(=O)(=O)O)ccc12", "Potency": "9.69 µM (active)"}
{"smiles": "CCCCCCCCCCCCCC[N+](C)(C)C", "Potency": "16.8 µM (active) and 52.7 µM (active) and 54.4 µM (active)"}
{"smiles": "Cc1c(C)c([N+](=O)[O-])c(C(C)(C)C)c([N+](=O)[O-])c1C", "viability change, negative = cytotoxic": "-3.28%"}
{"smiles": "c1cnccn1", "viability change, negative = cytotoxic": "-4.46% [at 95 µM]"}
{"smiles": "Cl[Si](Cl)(c1ccccc1)c1ccccc1", "viability change, negative = cytotoxic": "3.75% [at 95 µM]"}
{"smiles": "Cc1ccc(-c2ccccc2)cc1", "viability change, negative = cytotoxic": "3.94%"}
{"smiles": "C=Cc1cccc(C)c1", "viability change, negative = cytotoxic": "-5.06%"}
{"smiles": "C=C(C)c1cccc(C(=C)C)c1", "viability change, negative = cytotoxic": "-4.87%"}
{"smiles": "O=C(O)[C@H](O)[C@@H](O)[C@H](O[C@@H]1O[C@H](CO)[C@H](O)[C@H](O)[C@H]1O)[C@H](O)CO", "viability change, negative = cytotoxic": "22.4% [at 32.5 µM]"}
{"smiles": "COc1c(C)c2c(c(O)c1C/C=C(\\C)CCC(=O)OCCN1CCOCC1)C(=O)OC2", "viability change, negative = cytotoxic": "0.358%"}
{"smiles": "O=C1CCc2ccc(OCCCCN3CCN(c4cccc(Cl)c4Cl)CC3)cc2N1", "viability change, negative = cytotoxic": "-8.63%"}
{"smiles": "COC(=O)Nc1nc2ccc(C(=O)c3ccccc3)cc2[nH]1", "viability change, negative = cytotoxic": "1.01% [at 32.5 µM]"}
{"smiles": "CC1(C)CCC[C@]2(C)[C@H]3CC(=O)O[C@]3(C)CC[C@@H]12", "viability change, negative = cytotoxic": "5.65%"}
{"smiles": "CCCCC(CC)CN1CN(CC(CC)CCCC)CC(C)(N)C1", "note": "(stereo not given)", "viability change, negative = cytotoxic": "-4.19% [at 32.5 µM]"}
{"smiles": "CC(CCc1ccccc1)NCC(O)c1ccc(O)c(C(N)=O)c1", "note": "(stereo not given)", "viability change, negative = cytotoxic": "-27.5%"}
{"smiles": "CC[N+](CC)(CC)CCOc1ccc(/C=C/c2ccccc2)cc1", "Potency": "inactive"}
{"smiles": "C[Si](Cl)(c1ccccc1)c1ccccc1", "viability change, negative = cytotoxic": "6.62%"}
{"smiles": "Oc1cc(Cl)cc(Cl)c1Cl", "viability change, negative = cytotoxic": "-14.4% [at 95 µM]"}
{"smiles": "Cc1c(C)c2c(c(C)c1O)CC[C@@](C)(CCC[C@H](C)CCC[C@H](C)CCCC(C)C)O2", "Potency": "inactive"}
{"smiles": "O=C(Oc1ccccc1)Oc1ccccc1", "viability change, negative = cytotoxic": "10.1%"}
{"smiles": "CCN1C(=O)c2ccccc2C1Nc1ccc(OCCN2CCCCC2)cc1", "note": "(stereo not given)", "viability change, negative = cytotoxic": "7.54%"}
{"smiles": "CC(=O)c1ccc(C(C)=O)cc1", "viability change, negative = cytotoxic": "6.62% [at 95 µM]"}
{"smiles": "Nc1ccc(Oc2ccc(Cl)cc2)cc1", "viability change, negative = cytotoxic": "2.8%"}
{"smiles": "CCCC(=O)OCCc1ccccc1", "viability change, negative = cytotoxic": "-3.48%"}
{"smiles": "C1CCC(SSC2CCCCC2)CC1", "viability change, negative = cytotoxic": "-1.55%"}
{"smiles": "CCC(CC)(CC(=O)Nc1cccc(/C=C/c2nc(C3CCC3)cs2)c1)C(=O)O", "viability change, negative = cytotoxic": "6.21%"}
{"smiles": "CC(C)NC[C@@H](O)COc1ccc(CC(N)=O)cc1", "viability change, negative = cytotoxic": "-1.68%"}
{"smiles": "Cc1ccc(C)cc1", "viability change, negative = cytotoxic": "-3.48%"}
{"smiles": "CCCCCC(C)OC(=O)COc1ccc(Cl)c2cccnc12", "note": "(stereo not given)", "viability change, negative = cytotoxic": "-0.624%"}
{"smiles": "CCc1oc2ccccc2c1C(=O)c1cc(I)c(O)c(I)c1", "viability change, negative = cytotoxic": "9%"}
{"smiles": "CN(C)c1ccc(C(=C2C=CC(=[N+](C)C)C=C2)c2ccc(N(C)C)cc2)cc1", "Potency": "9.44 µM (active) and 19.2 µM (active) and 24.3 µM (active)"}
{"smiles": "COc1cc(C)ccc1O", "viability change, negative = cytotoxic": "2.42%"}
